Drawing on PubChem BioAssay (NCI), this text covers growth for twelve compounds.

About 83,000 compounds went through this panel and 20% of them were active in at least one assay; those are over-represented in the sample as a whole.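 Plates (96-well) were seeded with cells, treated with compound at one concentration, and incubated for 48 hours before percent growth was determined.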 Unmarked numbers belong to inactive results. Activity calls are given as the source filed them. Rule for the calls: active = growth percent below 10; inactive = the rest.

For this assay, the system named is HL-60(TB) leukemia. The assay is described as follows: NCI-60 one-dose screen, 48 h (100 = growth as untreated, 0 = no growth, -100 = all killed). The conditions noted are these: 10 µM unless noted.
With `COc1cc(C2N=C(NNc3ccccc3)NC(C)=C2C(C)=O)ccc1O` (configuration not stated), the growth was 92.3%. For the compound `CN1C(=S)N(C)C2C1NN=C1SC(c3ccccc3)=CC(=O)N12` (configuration not stated), the growth is 80.7%. `CC(=O)Nc1ccccc1-c1nc2ccccc2s1`: the growth was 99.5%.

As for `O=C1[C@H]2Cc3c([nH]c4ccccc34)[C@@H](c3c(Cl)cccc3Cl)N2C(=O)CN1C1CCN(Cc2ccccc2)CC1`, the growth is 65.7%. Under `O=C1[C@H]2Cc3c([nH]c4ccccc34)[C@H](c3ccc(Cl)cc3)N2C(=O)CN1C1CCN(CC2CCCCC2)CC1` stands 47.2%; under `CCO/C=N/C1=C(C#N)C(c2ccc(F)cc2)c2sc3c(CC)cccc3c2O1` (configuration not stated), -19.1% (active).

Consider `O=C(CCN1C(=O)/C(=C/c2ccccc2)SC1=S)N1CCOCC1`, for which the growth is 89.3%. Take `[Cl][Ru].c1ccc(-c2cc(-c3ccccn3)nc(-c3ccccn3)c2)cc1.c1ccc(-c2ccnc3c2ccc2c(-c4ccccc4)ccnc23)cc1`: the growth is -29.2% (active). Take `O=C(CCCCCCNC(=O)C(O)(O)C(F)(F)F)Nc1nc2ccccc2s1`: the growth is 11.3%. Take `CC(=O)Nc1nc2c(s1)C1=CC[C@H]3[C@@H]4CC[C@H](C(C)=O)[C@@]4(C)CC[C@@H]3[C@@]1(C)CC2`: the growth is 52.5%.

Take `O=C(CCn1cc[n+](CC(=O)c2ccc(-c3ccccc3)cc2)c1)Nc1cccc2cccnc12`: the growth is 13.9%.

Turning to `CN1CCN(Cc2ccc(NC(=O)c3cncc(C#Cc4cnc5ccc(OCC(F)F)nn45)c3)cc2C(F)(F)F)CC1`, the growth was -52.2% (active).
